Results: PubChem BioAssay AID1159580 (chemical genetic matrix, 2015)
Hit rate of the full screen: of about 5,500 compounds, about 2,000 (36%) were called active. Not shown: some 18% with an inconclusive outcome. Rule as the data show it: active = normalized growth mostly below about 0.91 (no sharp cut-off); inconclusive = no clear call, values can overlap the other calls; inactive = mostly above about 0.92. This is one part of the list.

Assay: chemical genetic growth profiling, strain panel (AID 1159580);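 also: tested at 20 µM; growth read once vehicle control cultures reached saturation at 30 °C; 1 = growth at the plate median or of vehicle wells; lower values mean less growth of the strain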
Conditions: growth OD

Measured: normalized growth

COc1cc(OC)c2c(c1)O[C@H](c1cc(OC)c(OC)c(OC)c1)[C@H](OC(=O)c1cc(OC)c(OC)c(OC)c1)C2
inactive: S. cerevisiae deletion strains, locus YAL013W, strain DEP1, hits give low values 1.01 | S. cerevisiae deletion strains, locus YBR021W, strain FUR4, hits give low values 0.998 | S. cerevisiae deletion strains, locus YBR229C, strain ROT2, hits give low values 1.02 | S. cerevisiae deletion strains, locus YCL029C, strain bik1, hits give low values 1.01 | S. cerevisiae deletion strains, locus YDL035C, strain GPR1, hits give low values 0.994 | S. cerevisiae deletion strains, locus YDL074C, strain BRE1, hits give low values 0.996 | S. cerevisiae deletion strains, locus YDL101C, strain DUN1, hits give low values 1 | S. cerevisiae deletion strains, locus YDL134C, strain PPH21, hits give low values 1 | S. cerevisiae deletion strains, locus YDL185W, strain tfp1, hits give low values 1.01 | S. cerevisiae deletion strains, locus YDL192W, strain arf1, hits give low values 1 | S. cerevisiae deletion strains, locus YDR101C, strain arx1, hits give low values 0.999 | S. cerevisiae deletion strains, locus YDR150W, strain NUM1, hits give low values 1.01 | S. cerevisiae deletion strains, locus YDR162C, strain NBP2, hits give low values 1 | S. cerevisiae deletion strains, locus YDR318W, strain mcm21, hits give low values 0.997 | S. cerevisiae deletion strains, locus YDR388W, hits give low values 1 | S. cerevisiae deletion strains, locus YDR502C, strain sam2, hits give low values 0.991 | S. cerevisiae deletion strains, locus YEL061C, strain CIN8, hits give low values 1.01 | S. cerevisiae deletion strains, locus YER110C, hits give low values 1 | S. cerevisiae deletion strains, locus YER155C, strain BEM2, hits give low values 1 | S. cerevisiae deletion strains, locus YER167W, strain BCK2, hits give low values 1.02 | S. cerevisiae deletion strains, locus YGL078C, strain dbp3, hits give low values 1 | S. cerevisiae deletion strains, locus YGL086W, strain mad1, hits give low values 0.991 | S. cerevisiae deletion strains, locus YGL248W, strain PDE1, hits give low values 1.01 | S. cerevisiae deletion strains, locus YGR078C, strain PAC10, hits give low values 1.02 | S. cerevisiae deletion strains, locus YGR135W, strain pre9, hits give low values 0.994 | S. cerevisiae deletion strains, locus YGR229C, strain SMI1, hits give low values 0.993 | S. cerevisiae deletion strains, locus YGR252W, strain gcn5, hits give low values 0.933 | S. cerevisiae deletion strains, locus YHR030C, strain SLT2, hits give low values 1.01 | S. cerevisiae deletion strains, locus YHR079C, strain IRE1 (second series), hits give low values 1 | S. cerevisiae deletion strains, locus YHR094C, strain hxt1, hits give low values 0.996 | S. cerevisiae deletion strains, locus YHR129C, strain ARP1, hits give low values 1.01 | S. cerevisiae deletion strains, locus YHR200W, strain rpn10, hits give low values 0.999 | S. cerevisiae deletion strains, locus YIL066C, strain RNR3, hits give low values 0.997 | S. cerevisiae deletion strains, locus YIL073C, strain SPO22, hits give low values 0.995 | S. cerevisiae deletion strains, locus YIL125W, strain kgd1, hits give low values 1 | S. cerevisiae deletion strains, locus YIR030C, strain dcg1, hits give low values 1.01 | S. cerevisiae deletion strains, locus YJL095W, strain BCK1, hits give low values 1.01 | S. cerevisiae deletion strains, locus YJL134W, strain LCB3, hits give low values 1.01 | S. cerevisiae deletion strains, locus YJL168C, strain set2, hits give low values 1 | S. cerevisiae deletion strains, locus YJL187C, strain SWE1 (second series), hits give low values 1 | S. cerevisiae deletion strains, locus YJR043C, strain POL32, hits give low values 0.992 | S. cerevisiae deletion strains, locus YJR075W, strain HOC1, hits give low values 1 | S. cerevisiae deletion strains, locus YKL009W, strain mrt4, hits give low values 0.983 | S. cerevisiae deletion strains, locus YKL068W, hits give low values 1.01 | S. cerevisiae deletion strains, locus YKL085W, strain MDH1 (second series), hits give low values 0.993 | S. cerevisiae deletion strains, locus YKL085W, strain MDH1, hits give low values 0.993 | S. cerevisiae deletion strains, locus YKL190W, strain CNB1, hits give low values 0.998 | S. cerevisiae deletion strains, locus YKR001C, strain vps1, hits give low values 0.99 | S. cerevisiae deletion strains, locus YLR039C, strain RIC1, hits give low values 1.01 | S. cerevisiae deletion strains, locus YLR058C, strain SHM2, hits give low values 1.01 | S. cerevisiae deletion strains, locus YLR102C, strain apc9, hits give low values 1 | S. cerevisiae deletion strains, locus YLR262C, strain YPT6, hits give low values 1.02 | S. cerevisiae deletion strains, locus YLR268W, strain sec22, hits give low values 1.01 | S. cerevisiae deletion strains, locus YLR330W, strain CHS5, hits give low values 1.01 | S. cerevisiae deletion strains, locus YLR342W, strain FKS1 (second series), hits give low values 1 | S. cerevisiae deletion strains, locus YLR371W, strain rom2, hits give low values 1.01 | S. cerevisiae deletion strains, locus YLR418C, strain cdc73, hits give low values 0.973 | S. cerevisiae deletion strains, locus YML016C, strain PPZ1, hits give low values 1 | S. cerevisiae deletion strains, locus YML032C, strain rad52, hits give low values 0.992 | S. cerevisiae deletion strains, locus YML124C, strain tub3, hits give low values 1 | S. cerevisiae deletion strains, locus YMR078C, strain ctf18, hits give low values 1 | S. cerevisiae deletion strains, locus YMR223W, strain ubp8, hits give low values 0.994 | S. cerevisiae deletion strains, locus YMR263W, strain SAP30, hits give low values 1 | S. cerevisiae deletion strains, locus YMR307W, strain GAS1, hits give low values 0.951 | S. cerevisiae deletion strains, locus YNL067W, strain RPL9B, hits give low values 1.01 | S. cerevisiae deletion strains, locus YNL128W, strain TEP1, hits give low values 1.02 | S. cerevisiae deletion strains, locus YNL153C, strain GIM3, hits give low values 1.01 | S. cerevisiae deletion strains, locus YNL233W, strain BNI4, hits give low values 1 | S. cerevisiae deletion strains, locus YNL250W, strain rad50, hits give low values 1 | S. cerevisiae deletion strains, locus YNL271C, strain bni1, hits give low values 1.01 | S. cerevisiae deletion strains, locus YNL298W, strain CLA4, hits give low values 1.01 | S. cerevisiae deletion strains, locus YNL307C, strain MCK1, hits give low values 1 | S. cerevisiae deletion strains, locus YNL322C, strain KRE1, hits give low values 1 | S. cerevisiae deletion strains, locus YNR052C, strain pop2, hits give low values 1.01 | S. cerevisiae deletion strains, locus YOL006C, strain TOP1, hits give low values 0.983 | S. cerevisiae deletion strains, locus YOL012C, strain htz1 0.884 | S. cerevisiae deletion strains, locus YOL147C, strain pex11, hits give low values 0.996 | S. cerevisiae deletion strains, locus YOR061W, strain CKA2, hits give low values 1 | S. cerevisiae deletion strains, locus YOR069W, strain VPS5, hits give low values 0.999 | S. cerevisiae deletion strains, locus YOR136W, strain idh2, hits give low values 0.997 | S. cerevisiae deletion strains, locus YOR144C, strain elg1, hits give low values 1 | S. cerevisiae deletion strains, locus YOR184W, strain ser1, hits give low values 0.987 | S. cerevisiae deletion strains, locus YOR316C, strain cot1, hits give low values 1 | S. cerevisiae deletion strains, locus YPL055C, strain LGE1, hits give low values 0.989 | S. cerevisiae deletion strains, locus YPL241C, strain CIN2, hits give low values 0.986 | S. cerevisiae deletion strains, locus YPR119W, strain clb2, hits give low values 0.995 | S. cerevisiae deletion strains, locus YPR141C, strain kar3, hits give low values 1 | S. cerevisiae deletion strains, locus YPR163C, strain tif3, hits give low values 0.997 | S. cerevisiae deletion strains, locus YPR167C, strain met16, hits give low values 1.01 | S. cerevisiae deletion strains, strain wtn01, hits give low values 0.992 | S. cerevisiae strains, strain wild type, hits give low values 1.01
